Reference: PubChem BioAssay (NCI)
This is part of a sample that, as a whole, favours compounds with a hit. Of some 79,000 tested, about 15% had one in any assay. Cut-off read from the data, not from the text of the source: active = growth inhibition above about 70%; inactive = the rest.

Experiments:
[1] = NCI Yeast Anticancer Drug Screen. Data for the rad50 strain (AID 155);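 note: 0% = growth of vehicle-only cultures of the same strain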; details: S. cerevisiae rad50 strain growth inhibition; at 50.0 µM; stronger effect = higher value
Procedure, shortened: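 Compounds were tested on a yeast strain with an engineered DNA damage repair alteration; the reported value is growth inhibition normalised to vehicle treatment.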

[2] = NCI Yeast Anticancer Drug Screen. Data for the mec2-1 strain (AID 157); details: S. cerevisiae mec2-1 strain, at 50.0 µM, stronger effect = higher value
Procedure, shortened: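 Each compound was tested on mec2-1 yeast, a strain altered in DNA damage repair or cell cycle control. Growth inhibition is reported relative to vehicle.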

[3] = NCI Yeast Anticancer Drug Screen. Data for the sgs1 mgt1 strain (AID 161);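 note: 0% = growth of cultures given vehicle only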; details: S. cerevisiae sgs1 mgt1 strain, at 50.0 µM, stronger effect = higher value
Procedure, shortened: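 Genetically altered yeast, compound exposure, growth inhibition relative to vehicle.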

[4] = NCI Yeast Anticancer Drug Screen. Data for the cln2 rad14 strain (AID 165);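 note: 0% = growth equal to vehicle treated cultures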; details: S. cerevisiae cln2 rad14 strain, at 50.0 µM, stronger effect = higher value
Procedure, shortened: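 Test compounds were added to cln2 rad14 yeast cultures; inhibition of growth was then determined by comparison with vehicle treatment.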

[5] = NCI Yeast Anticancer Drug Screen. Data for the bub3 strain (AID 167); details: S. cerevisiae bub3 mutant strain, at 50.0 µM, stronger effect = higher value
Procedure, shortened: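 Growth of a checkpoint-deficient yeast mutant is measured after compound exposure. Values represent inhibition relative to vehicle.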

[6] = NCI Yeast Anticancer Drug Screen. Data for the mlh1 rad18 strain (AID 175); details: S. cerevisiae mlh1 rad18 strain growth inhibition; at 50.0 µM; stronger effect = higher value
Procedure, shortened: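 Inhibition values reflect reduced growth of mutant yeast versus vehicle-treated controls following compound exposure; the mutations affect DNA damage repair.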

Measured: growth inhibition

O=[N+]([O-])c1ccc(P(=O)(O)O)cc1
inactive: [1] -7.5% | [2] -27.7% | [3] 0.3% | [4] -22.4% | [5] 2.85% | [6] 10.4%

COc1cc2c3c(c1OC)Oc1ccc(cc1)CC1c4c(cc(OC)c(OC)c4Oc4ccc(cc4)CC3N(C)CC2)CCN1C (centres undefined)
inactive: [1] 2.75% | [2] 11.9% | [3] -11.3% | [4] -8% | [5] -13.6% | [6] -3.65%

C/C=C1/CN2C3C[C@H]1C(CO)(C(=O)OC)[C@H]2Cc1c3n(C)c2ccccc12 (some centres undefined)
inactive: [1] -1.2% | [2] -4.35% | [3] 16.7% | [4] -0.1% | [5] 7% | [6] -8.9%

COc1cc(C=C2C(=O)NC(=O)NC2=O)ccc1O
inactive: [1] 1.85% | [2] -23.4% | [3] 5.05% | [4] 4.3% | [5] -2% | [6] 6.35%

N#CC(C#N)C1CN2CCC1CC2 (centres undefined)
inactive: [1] 1.95% | [2] 13.3% | [3] 15.6% | [4] 24.5% | [5] 4.9% | [6] -26.6%

CCC(CC)C(=O)Cl
inactive: [1] -3.8% | [2] -4.6% | [3] -33.2% | [4] -13.1% | [5] -1.35% | [6] -22.9%

Clc1ccc(C2CC3CCCCN3O2)cc1 (centres undefined)
inactive: [1] 13.6% | [2] 3% | [3] 5.9% | [4] -1.1% | [5] 11.6% | [6] 5.45%

ClCCCN1CCN(c2ccccc2Cl)CC1
inactive: [1] 9.35% | [2] -16.7% | [3] 7.45% | [4] 7.45% | [5] 1.15% | [6] -7.8%

COC1CCC2NCCNC2C1 (centres undefined)
inactive: [1] 6.35% | [2] -6% | [3] -9.85% | [4] -22.9% | [5] -8.7% | [6] 2.5%

O=P1(c2ccccc2)CCCCN1 (centres undefined)
inactive: [1] 12.2% | [2] -16.1% | [3] -5.1% | [4] -20.9% | [5] 3.55% | [6] 1.8%

NCCc1c[nH]c2ccccc12
inactive: [1] 10.8% | [2] -3.3% | [3] -15.8% | [4] 9% | [5] -0.75% | [6] -12.8%

O=C(O)C(O)(c1ccccc1)c1ccsc1 (centres undefined)
inactive: [1] 4.45% | [2] 2.15% | [3] -8.6% | [4] -28.9% | [5] 1.95% | [6] 8.8%

CN(C)P(=O)(N(C)C)N1CCCCC1
inactive: [1] -6.35% | [2] -10.2% | [3] 0.3% | [4] -22% | [5] -23.6% | [6] -4.3%

O=P(OCCCl)(OCCCl)OCCCl
inactive: [1] -12.1% | [2] -19.4% | [3] -19.2% | [4] -54.6% | [5] 0.15% | [6] -5%

C#CCn1c(I)cc2c(c1=O)COC(=O)[C@]2(O)CC
inactive: [1] 0.95% | [2] -3.3% | [3] 19.6% | [4] -5.4% | [5] 6.35% | [6] -31.8%

COc1cc(O)c([N+](=O)[O-])cc1[N+](=O)[O-]
inactive: [1] -6.4% | [2] 0.35% | [3] -2.9% | [4] 0% | [5] 18.9% | [6] 5.05%

CCOP(=O)(O)C1CCCC(C)[N-]1.CCOP(=O)(O)C1CCCC(C)[N-]1.CCOP(=O)(O)C1CCCC(C)[N-]1.[Ti+3] (centres undefined)
inactive: [1] 1.7% | [2] 0.1% | [3] -6.55% | [4] -24.1% | [5] -6.3% | [6] 2.6%

O=C1CCCN1CC#CCN1CCCC1
inactive: [1] -13.8% | [2] -20.9% | [3] 16.9% | [4] 3.3% | [5] 8.55% | [6] 6.2%

CCOC(=O)C(C[Si](C)(C)C)P(=O)(OCC)OCC (centres undefined)
inactive: [1] -24.6% | [2] -21.9% | [3] -58.4% | [4] -28.6% | [5] -26.7% | [6] -33%
